Assay [1] can be described thus: qHTS Assay for Identifying Gametocytocidal Compounds (AID 743244). Also: potency is read from the fitted curve at half-maximal effect.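 As to max response: % is scaled to controls: 0 for no effect and ±100 for the full control effect; actives lower the fluorescent signal which means gametocytes are killed.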 To be noted: P. falciparum 3D7 stage III-V gametocytes, alamarBlue, 72 h; max response: hits give low values. In a few lines: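 Fluorescence at Ex 525/Em 598 nm, recorded 24 h after alamarBlue addition, reports residual metabolic activity of 3D7 gametocytes (stages III–V) following 72 h compound exposure at 37 °C, 5% CO2.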
(Quantitative high-throughput screening tests each substance at several concentrations.)

Assay [2] in a line: qHTS assay for measurement of the activity of small molecule inhibitors on Zika virus induced Caspase-3 activity in human iPSC derived neural progenitor cells (hNPCs) (AID 1224857). Also: % of control where 0% means no effect; nearly all actives have a fitted effect of over 65% in size. In a few lines:
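Zika virus (2 FFU/cell) infection of human iPSC-derived NPCs, 6 h, following 1 h compound preincubation. Read-out: Caspase-Glo 3/7 luminescence.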

Assay [3] can be described thus: qHTS assay for measurement of the activity of small molecule inhibitors on Zika virus induced Caspase-3 activity in human astrocytoma cells (AID 1224859).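 Also: plate controls were ZIKV-infected untreated cells for no effect and uninfected cells for full effect.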 Summed up:
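Caspase activation in ZIKV-infected SNB-19 cells (2 FFU/cell, 6 h) measured by Caspase-Glo 3/7 luminescence after 30 min RT; compound pre-incubated 1 h; normalised to uninfected and infected controls.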

Assay [4] in a line: qHTS assay to identify small molecule inhibitors of chordoma cells - UCH-2 (AID 1259356). Also: series mostly up to about 46 µM; % is scaled to controls: 0 for no effect and ±100 for the full control effect.
Assay [5] can be described thus: P-glycoprotein substrates identified in KB-8-5-11 adenocarcinoma cell line, qHTS therapeutic library screen (AID 1346987). Also: nearly all actives have a fitted effect of over 65% in size. Also: potency is read from the fitted curve at half-maximal effect. In a few lines:
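KB-8-5-11: colchicine-selected sub-line of KB-3-1 over-expressing P-gp; assay medium lacked colchicine. 72 h drug exposure at 37 degree C, CellTiter-Glo.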

Assay [6] in a line: NS1 protein of Zika virus - qHTS assay to identify small molecule inhibitors in human HEK 293 cells (AID 1347053).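 Also: series mostly up to about 46 µM; plate controls were infected untreated cells for no effect and uninfected cells for full effect; nearly all actives have a fitted effect of over 55% in size.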 In a few lines:
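HEK 293 cells pretreated with compound for 1 h, then infected with ZIKV MR766 (MOI 0.5) for 24 h at 37 C. NS1 detected by TR-FRET with two anti-NS1 antibodies; normalized to uninfected (0%) and infected (100%) wells.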

The nature of assay [7]: qHTS assay for cell viability of HEK293 cells (AID 743288). Also: % is scaled to controls: 0 for no effect and ±100 for the full control effect; nearly all actives have a fitted effect of over 50% in size. As to conditions: ATP luminescence (CellTiter-Glo), 18 h, hits give low values. In a few lines: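 Total intracellular ATP, measured with a luciferase-coupled reagent, indicates the number of viable HEK293 cells. Exposure to test chemicals lasts 18 h at 37 C in 1,536-well format at 2,000 cells/well.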
Assay [8] in a line: qHTS assay for cell viability of the p53RE-bla HCT-116 cell line (AID 743292). Also: % is scaled to controls: 0 for no effect and ±100 for the full control effect; nearly all actives have a fitted effect of over 55% in size. Summed up:
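CellSensor p53RE-bla HCT-116 cells, 4,000/well, preincubated 5 h at 37 C, then exposed to compounds in DMSO for 16 h at 37 C. Viability read as CellTiter-Glo luminescence (intracellular ATP) after 30 min at room temperature.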

“And” between values parts separate entries of the source, which are not always exact repeats. Equal values may be shown once. Records with an inconclusive call do not appear. The source made the active and inactive calls. Calls follow the shape of the dose curve; as a rule, active = well fitted curve in the direction sought with a large enough effect; inconclusive = small, poorly fitted or top-dose-only effect, or another doubt; inactive = no such curve, though single readings can be large; an effect the other way counts as inactive or inconclusive.

`CC(C)CCCC(C)N` (configuration not stated): the max response in assay [1] is 6.57% (inactive). Further, the Potency entry in assay [2], in assay [4], in assay [5] and in assay [6] was “inactive” each time. For the same molecule, the result in assay [3] was inactive.
Take `CCOC(=O)c1c(N)sc2c1CCN(Cc1ccccc1)C2`: the Potency in assay [1] was 11.2 µM (active). Besides, the Potency result in assay [2], in assay [4], in assay [5] and in assay [6] was “inactive” each time. Besides, the molecule was classed as inactive in assay [3].
Regarding `Cc1cc(NS(=O)(=O)c2ccc(N)cc2)nc(C)n1`, the Potency result in assay [2], in assay [4], in assay [5] and in assay [6] was “inactive” throughout. Further, the call in assay [3] was inactive.
In the case of `CCN(CC)CCOC(=O)C(Cc1cccc2ccccc12)CC1CCCO1` (configuration not stated), the max response in assay [1] is 7.43% (inactive). Further, the Potency result in assay [2], in assay [4] and in assay [6] was “inactive” in each case. Besides, the result in assay [3] was inactive.
Consider `CC(C(=O)O)c1cccc(Oc2ccccc2)c1` (configuration not stated), for which the max response in assay [1] is 17.6% (inactive). Besides, the Potency result in assay [2], in assay [4], in assay [5] and in assay [6] was “inactive” in each case. Besides, in assay [3], the molecule was called inactive.
Take `N[C@H](C(=O)O)[C@@H](O)c1ccc(O)c(O)c1`: the max response in assay [1] was 1.39% (inactive). In addition, the Potency entry in assay [2], in assay [4], in assay [5] and in assay [6] was “inactive” in each case. Besides, the molecule was classed as inactive in assay [3].
In the case of `CN1CCN(c2cc3c(cc2F)c(=O)c(C(=O)O)cn3-c2ccc(F)cc2)CC1`, the Potency entry in assay [2], in assay [4] and in assay [6] was “inactive” throughout. Moreover, in assay [3], the result was inactive.
In the case of `CC(=O)NCCCCCC(=O)O`, in assay [1], the max response is -5.55% (inactive). Also, the Potency result in assay [2], in assay [4], in assay [5] and in assay [6] was “inactive” each time. Besides, in assay [3], the result was inactive.
As to `CCOc1ccccc1OCCN[C@H](C)Cc1ccc(OC)c(S(N)(=O)=O)c1`, the max response in assay [1] is 5.89% (inactive). Besides, the Potency result in assay [2], in assay [4], in assay [5] and in assay [6] was “inactive” in each case. Moreover, in assay [3], the molecule was classed as inactive.
For the molecule `CC(C)(Cc1c[nH]c2ccccc12)NCC(O)COc1ccccc1C#N` (configuration not stated), the Potency result in assay [2], in assay [4], in assay [5] and in assay [6] was “inactive” in each case. In assay [3], the outcome was inactive.
For `CCCCCCCCOc1ccc(C(=O)c2ccccc2)c(O)c1`, the max response in assay [1] is -5.25% (inactive); in assay [7], -9.08% (inactive). Moreover, the outcome in assay [8] and in assay [3] was inactive. For the same molecule, the Potency result in assay [2], in assay [4], in assay [5] and in assay [6] was “inactive” in each case.
As to `CCc1nn(CCCN2CCN(c3cccc(Cl)c3)CC2)c(=O)n1CCOc1ccccc1`, the max response in assay [1] is -8.53% (inactive) and -14% (inactive). Further, the Potency result in assay [2], in assay [4] and in assay [6] was “inactive” throughout. In assay [3], the molecule was classed as inactive. In assay [5], the Potency was 10.3 µM (active).
Consider `Cc1ccc(-c2ncc(Cl)cc2-c2ccc(S(C)(=O)=O)cc2)cn1`, for which, in assay [1], the max response was 12.8% (inactive). Also, the Potency entry in assay [2], in assay [4] and in assay [6] was “inactive” each time. In addition, in assay [3], the result was inactive.
`CC1(C)OC[C@@H]2O[C@@]3(C(=O)O)OC(C)(C)O[C@H]3[C@@H]2O1`: the max response in assay [1] was -4.16% (inactive); in assay [7], -6.28% (inactive). Also, the result in assay [8] and in assay [3] was inactive. The Potency result in assay [2], in assay [4], in assay [5] and in assay [6] was “inactive” in each case.

These data come from PubChem BioAssay (NCATS).
